This is an account of results in PubChem BioAssay (Tox21).

“And” between values parts separate entries of the source, which are not always exact repeats. Equal entries are not always repeated. Results filed as inconclusive are left out. The source holds several records for some structures; these can differ, active in one and inactive in another. The source made the active and inactive calls. Unless noted, the call rests on the fitted dose curve; in most records, active means well fitted curve in the direction sought with a large enough effect in the repeat runs; inconclusive means weak or mixed curves; inactive means no such curve, though single readings can be large; an effect the other way counts as inactive or inconclusive.

Assay [1] in a line: qHTS assay to identify small molecule antagonists of the thyroid receptor (TR) signaling pathway - cell viability counter screen (AID 743064). Further: nearly all actives have a fitted effect of over 50% in size. Further: potency means the concentration at half of the fitted maximal effect. In a few lines:
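In-well cytotoxicity read by CellTiter-Fluor (30 min, 37 C) following 23.5 h exposure of GH3 cells bearing a TRE-luciferase sensor. Compounds were added alongside 1 nM (final) T3 to drive TR transactivation.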

For assay [2], the system named is thyroid hormone receptor (rat, GH3 cells). The experiment in a line: qHTS assay to identify small molecule agonists of the thyroid receptor (TR) signaling pathway (AID 743066; calls by dose curve).
The target in assay [3] is Estrogen receptor (Homo sapiens) (UniProt P03372). Briefly: qHTS assay to identify small molecule antagonists of the estrogen receptor alpha (ER-alpha) signaling pathway (AID 743069; active means well fitted curve in the direction sought with a large enough effect in the signal ratio in the repeat runs, not every such curve was filed as active; the % refers to the signal ratio). In short, it runs like this:
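ER-alpha-UAS-bla GripTite HEK293 line; 2% charcoal-stripped FBS overnight; plated, 4 hr 37C/5% CO2; cpd in DMSO + 17beta-estradiol, 18 hr 37C; LiveBLAzer B/G FRET substrate 2 hr RT; fluorescence intensity.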

Assay [4] can be described thus: qHTS assay to identify small molecule antagonists of the estrogen receptor alpha (ER-alpha) signaling pathway - cell viability counter screen (AID 743074; calls by dose curve;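 further: HEK293 cells carrying ER-alpha-UAS-bla reporter stimulated with 17beta-estradiol; nearly all actives have a fitted effect of over 45% in size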).
For assay [5], the target named is Estrogen receptor (Homo sapiens) (UniProt P03372). Briefly: qHTS assay to identify small molecule agonists of the estrogen receptor alpha (ER-alpha) signaling pathway (AID 743075; calls by dose curve;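 further: HEK293 GripTite cells with ER-alpha and UAS-driven beta-lactamase reporter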).
Assay [6] shares this target. The experiment in a line: qHTS assay to identify small molecule agonists of the estrogen receptor alpha (ER-alpha) signaling pathway using the BG1 cell line (AID 743079). Further: nearly all actives have a fitted effect of over 20% in size.
Assay [7] in a line: qHTS assay to identify small molecule antagonists of the estrogen receptor alpha (ER-alpha) signaling pathway using the BG1 cell line (AID 743080; calls by dose curve;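 further: BG1 cells stimulated with 17beta-estradiol alongside compound; series mostly up to about 70 µM; nearly all actives have a fitted effect of over 25% in size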). In a few lines:
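After 5 days in phenol-red-free 10% charcoal-stripped FBS medium, BG1-Luc-4E2 cells were seeded, left 24 h at 37 C, co-treated with compounds and 17beta-estradiol for 21.5 h, then assayed for viability and luciferase.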

Assay [8] can be described thus: qHTS assay to identify small molecule antagonists of the estrogen receptor alpha (ER-alpha) signaling pathway using the BG1 cell line - cell viability counter screen (AID 743081).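 Further: compound given together with 17beta-estradiol as the ER stimulus; series mostly up to about 70 µM; nearly all actives have a fitted effect of over 45% in size.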
The target in a further assay is Aromatase (Homo sapiens) (UniProt P11511). The experiment in a line: qHTS assay to identify aromatase inhibitors (AID 743083). Further: series mostly up to about 70 µM; nearly all actives have a fitted effect of over 55% in size.
Assay [9] is described as follows: qHTS assay to identify aromatase inhibitors - cell viability counter screen (AID 743084).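 Further: cells stimulated with testosterone during compound exposure; nearly all actives have a fitted effect of over 55% in size.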
For assay [10], the target named is Aryl hydrocarbon receptor (Homo sapiens) (UniProt P35869). The experiment in a line: qHTS assay to identify small molecule that activate the aryl hydrocarbon receptor (AhR) signaling pathway (AID 743085). Further: nearly all actives have a fitted effect of over 15% in size. Further: potency means the concentration at half of the fitted maximal effect.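 On activation: HG2L7.5c1 human HepG2 liver cells with stably integrated DRE-driven firefly reporter; series mostly up to about 70 µM.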 In short, it runs like this: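 Luminescence (ONE-Glo) from a dioxin-responsive-element luciferase reporter in HG2L7.5c1 HepG2 cells after 24 hr compound exposure at 37C; viability measured by CellTiter-Fluor fluorescence beforehand.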

Assay [11] in a line: qHTS assay to identify small molecule that activate the aryl hydrocarbon receptor (AhR) signaling pathway - cell viability counter screen (AID 743086).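 Further: HepG2 liver cells carrying the AhR DRE luciferase reporter; series mostly up to about 70 µM; nearly all actives have a fitted effect of over 45% in size.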 In short, it runs like this:
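Cytotoxicity counter screen: CellTiter-Fluor signal (30 min, 37 C) in 4000 HepG2 cells/well carrying the DRE-luciferase reporter, following 24 h compound exposure at 37 C.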

A short description of assay [12]: qHTS assay to identify small molecule antagonists of the peroxisome proliferator-activated receptor gamma (PPARg) signaling pathway - cell viability counter screen (AID 743194). Further: nearly all actives have a fitted effect of over 55% in size. In a few lines: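 Viability was measured as CellTiter-Glo luminescence in GeneBLAzer PPARg UAS-bla HEK293H cells. These cells had been exposed 17 h at 37 C to compounds together with rosiglitazone at 50 nM final, with the beta-lactamase readout taken in the same wells.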

Assay [13] is described as follows: qHTS assay for small molecule agonists of the antioxidant response element (ARE) signaling pathway (AID 743202; active means well fitted activation curve with a large enough effect in the signal ratio in the repeat runs, not every such curve was filed as active; the % refers to the signal ratio; further: potency means the concentration at half of the fitted maximal effect). In a few lines:
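Quantitative high-throughput format in HepG2 cells bearing an integrated ARE-beta-lactamase reporter. Compound exposure lasted 16 h at 37 C, and fluorescence was read 2 h after adding LiveBLAzer B/G substrate at room temperature.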

Assay [14] is described as follows: qHTS assay for small molecule agonists of the antioxidant response element (ARE) signaling pathway - cell viability counter screen (AID 743203; calls by dose curve; further: nearly all actives have a fitted effect of over 55% in size). In a few lines:
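HepG2 cells carrying ARE-driven beta-lactamase; 2,000 cells/well; 5 hrs plating; compound pinned from DMSO; 16 hrs 37C/5% CO2; CellTiter-Glo added; 30 min RT; luminescence.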

Assay [15] can be described thus: qHTS assay for small molecule activators of the heat shock response signaling pathway (AID 743210; active means well fitted activation curve with a large enough effect in the signal ratio in the repeat runs, with a control signal flat, not every such curve was filed as active; the % refers to the signal ratio;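 further: HeLa cells with beta-lactamase reporter driven by heat shock elements; series mostly up to about 63 µM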). In a few lines:
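HeLa HSE-bla cells, overnight plating; cpd in DMSO 5 h, 37 C; LiveBLAzer B/G FRET substrate 2.5 h RT; fluorescence intensity read.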

The nature of assay [16]: qHTS assay to identify small molecule antagonists of the thyroid receptor (TR) signaling pathway (AID 743065). Further: nearly all actives have a fitted effect of over 55% in size. Further: potency means the concentration at half of the fitted maximal effect. In a few lines: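 Antagonism measured as loss of luciferase signal in GH3 cells stably carrying a TRE-luciferase reporter, co-treated with compound and T3 (1 nM final) for 23.5 h at 37 C. Viability was read in the same well by CellTiter-Fluor.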
A short description of assay [17]: qHTS assay for small molecule activators of the heat shock response signaling pathway - cell viability counter screen (AID 743209). Further: nearly all actives have a fitted effect of over 50% in size. In short, it runs like this:
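Luminescence from CellTiter-Glo, added after the beta-lactamase FRET read, gave the viability signal. Cells were HSE-bla HeLa treated with DMSO-dissolved compounds for 5 h at 37 C following overnight plating.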

For assay [18], the target named is Peroxisome proliferator-activated receptor gamma (Homo sapiens) (UniProt P37231). The experiment in a line: qHTS assay to identify small molecule agonists of the peroxisome proliferator-activated receptor gamma (PPARg) signaling pathway (AID 743094; active means well fitted activation curve with a large enough effect in the signal ratio in the repeat runs, not every such curve was filed as active; the % refers to the signal ratio). In short, it runs like this:
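Beta-lactamase FRET fluorescence was the read-out after a 1 h room-temperature substrate step, following 17 h compound treatment at 37C of HEK293H cells expressing a UAS-driven bla reporter responsive to PPARg.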

The target is the same in assay [19]. The experiment in a line: qHTS assay to identify small molecule antagonists of the peroxisome proliferator-activated receptor gamma (PPARg) signaling pathway (AID 743191; calls by dose curve; further: series mostly up to about 63 µM; nearly all actives have a fitted effect of over 30% in size). In a few lines: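 Beta-lactamase reporter under UAS control in HEK293H PPARg-bla cells; compound treatment 17 h at 37C. Read-out: fluorescence intensity after 1 h room-temperature incubation with LiveBLAzer B/G FRET substrate.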

Sequence of Estrogen receptor (Homo sapiens) (P03372 whole entry, looked up): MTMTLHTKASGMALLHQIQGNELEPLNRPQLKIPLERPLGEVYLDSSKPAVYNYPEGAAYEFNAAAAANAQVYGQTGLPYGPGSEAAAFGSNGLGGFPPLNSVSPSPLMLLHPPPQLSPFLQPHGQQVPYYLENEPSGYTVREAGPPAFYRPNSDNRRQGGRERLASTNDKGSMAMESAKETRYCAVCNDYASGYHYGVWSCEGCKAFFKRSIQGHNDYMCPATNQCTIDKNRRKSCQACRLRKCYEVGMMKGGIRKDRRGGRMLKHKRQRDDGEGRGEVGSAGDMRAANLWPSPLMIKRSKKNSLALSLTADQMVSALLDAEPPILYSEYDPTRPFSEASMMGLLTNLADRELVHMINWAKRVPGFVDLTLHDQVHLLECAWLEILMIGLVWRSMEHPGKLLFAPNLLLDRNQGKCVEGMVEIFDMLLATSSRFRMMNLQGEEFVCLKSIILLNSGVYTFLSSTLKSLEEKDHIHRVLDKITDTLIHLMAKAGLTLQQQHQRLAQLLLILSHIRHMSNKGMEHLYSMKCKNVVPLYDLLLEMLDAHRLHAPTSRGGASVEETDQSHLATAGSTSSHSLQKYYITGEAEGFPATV
Sequence of Aromatase (Homo sapiens) (P11511 whole entry, looked up): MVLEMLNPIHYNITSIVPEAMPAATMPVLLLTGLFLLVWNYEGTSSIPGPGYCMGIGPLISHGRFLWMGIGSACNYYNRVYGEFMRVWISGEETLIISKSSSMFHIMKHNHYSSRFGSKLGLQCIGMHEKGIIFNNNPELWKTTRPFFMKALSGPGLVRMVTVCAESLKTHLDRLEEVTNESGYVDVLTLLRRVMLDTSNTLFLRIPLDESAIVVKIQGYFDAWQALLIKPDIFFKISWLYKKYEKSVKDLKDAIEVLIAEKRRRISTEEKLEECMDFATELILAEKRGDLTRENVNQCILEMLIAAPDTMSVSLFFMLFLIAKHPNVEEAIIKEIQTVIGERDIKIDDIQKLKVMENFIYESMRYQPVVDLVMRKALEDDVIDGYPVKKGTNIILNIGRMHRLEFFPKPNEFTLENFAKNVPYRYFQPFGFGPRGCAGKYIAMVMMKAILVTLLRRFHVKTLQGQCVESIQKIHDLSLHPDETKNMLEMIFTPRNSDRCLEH
Sequence of Aryl hydrocarbon receptor (Homo sapiens) (P35869 whole entry, looked up): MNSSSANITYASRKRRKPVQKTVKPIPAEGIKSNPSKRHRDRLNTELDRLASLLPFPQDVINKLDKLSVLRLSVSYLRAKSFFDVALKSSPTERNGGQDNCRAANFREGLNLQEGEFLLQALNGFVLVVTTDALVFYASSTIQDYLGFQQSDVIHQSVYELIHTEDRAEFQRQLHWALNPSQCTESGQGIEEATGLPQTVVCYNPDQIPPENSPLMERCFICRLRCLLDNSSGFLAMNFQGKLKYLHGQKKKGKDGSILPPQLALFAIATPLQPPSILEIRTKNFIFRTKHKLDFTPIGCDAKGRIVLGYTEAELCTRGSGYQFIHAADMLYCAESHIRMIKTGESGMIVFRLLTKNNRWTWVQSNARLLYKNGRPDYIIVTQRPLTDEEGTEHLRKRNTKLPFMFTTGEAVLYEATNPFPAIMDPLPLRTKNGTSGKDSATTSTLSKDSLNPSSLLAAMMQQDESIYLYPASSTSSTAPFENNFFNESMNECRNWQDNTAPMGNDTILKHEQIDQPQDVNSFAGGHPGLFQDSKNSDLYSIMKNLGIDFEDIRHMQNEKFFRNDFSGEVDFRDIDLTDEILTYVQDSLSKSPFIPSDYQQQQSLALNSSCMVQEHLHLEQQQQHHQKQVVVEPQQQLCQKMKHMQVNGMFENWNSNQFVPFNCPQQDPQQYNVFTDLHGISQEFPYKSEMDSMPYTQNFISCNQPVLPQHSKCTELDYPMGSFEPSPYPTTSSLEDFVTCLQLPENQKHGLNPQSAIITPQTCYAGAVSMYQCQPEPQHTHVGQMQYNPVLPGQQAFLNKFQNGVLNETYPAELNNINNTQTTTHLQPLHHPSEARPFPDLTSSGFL
Sequence of Peroxisome proliferator-activated receptor gamma (Homo sapiens) (P37231 whole entry, looked up): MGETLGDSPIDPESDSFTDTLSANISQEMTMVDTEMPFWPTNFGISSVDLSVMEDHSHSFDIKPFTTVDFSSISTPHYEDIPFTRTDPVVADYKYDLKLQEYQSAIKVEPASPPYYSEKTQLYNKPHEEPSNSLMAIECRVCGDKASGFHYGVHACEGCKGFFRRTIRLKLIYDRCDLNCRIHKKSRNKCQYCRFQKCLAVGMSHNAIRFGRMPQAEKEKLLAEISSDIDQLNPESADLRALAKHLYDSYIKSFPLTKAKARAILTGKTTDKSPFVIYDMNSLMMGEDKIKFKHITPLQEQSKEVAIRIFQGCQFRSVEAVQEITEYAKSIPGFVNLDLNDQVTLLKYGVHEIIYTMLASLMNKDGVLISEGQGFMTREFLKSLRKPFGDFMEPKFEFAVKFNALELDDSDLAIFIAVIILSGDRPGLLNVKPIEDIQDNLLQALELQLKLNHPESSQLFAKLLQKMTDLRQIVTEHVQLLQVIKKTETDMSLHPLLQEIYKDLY

For the compound `OCc1cccnc1`, the Potency result in [1], in assay [2], in [3], in [5], in assay [6] and in assay [7] was “inactive” each time. For the same compound, the Potency entry (in [8]; with Aromatase (Homo sapiens); in assay [9]; in assay [10]; in [13]; in [15]) was “inactive” throughout. In addition, the compound was called inactive in [4], in [11], in assay [12] and in [14].

With `CCCCC(CC)COC(=O)CS` (stereo not given), the Potency result in assay [1], in [16], in assay [2], in assay [8], in assay [13] and in assay [15] was “inactive” in each case. Moreover, the call in assay [4], in assay [11], in assay [12], in [14] and in assay [17] was inactive.

Turning to `CCCCCC1=CCCC1=O`, the Potency result in assay [16], in [2], in assay [3], in assay [5], in assay [6] and in assay [7] was “inactive” each time. In addition, the Potency result (in assay [8]; with Aromatase (Homo sapiens); in [9]; in assay [10]; in assay [13]; in assay [15]) was “inactive” throughout. Also, the call in [4], in [11], in assay [18], in [19], in assay [12] and in [14] was inactive. Further, the result in assay [17] was inactive.

As for `C=CCNC(N)=S`, the Potency result (in assay [1]; in [16]; in assay [2]; in [8]; with Aromatase (Homo sapiens); in [9]) was “inactive” throughout. Also, the Potency entry in assay [10], in assay [13] and in assay [15] was “inactive” throughout. The compound was called inactive in [4], in assay [11], in assay [18], in [14] and in assay [17].

For `OCCOCCN1CCN(C2=Nc3ccccc3Sc3ccccc32)CC1`, the Potency entry in assay [2], in assay [8], in assay [10] and in assay [15] was “inactive” throughout. In addition, the compound was classed as inactive in assay [4], in assay [11], in [12] and in assay [14].

With `CC1=CC(=O)NS(=O)(=O)O1`, the Potency entry (in assay [1]; in assay [16]; in assay [2]; in assay [8]; with Aromatase (Homo sapiens); in assay [9]) was “inactive” each time. The Potency entry in assay [10], in assay [13] and in assay [15] was “inactive” throughout. Also, the compound was called inactive in [4], in [11], in assay [14] and in assay [17].

On to `CN(C)CCOCCN(C)C`, for which the Potency result (in [1]; in [16]; in [2]; in [8]; in the assay with Aromatase (Homo sapiens); in [9]) was “inactive” throughout. Moreover, the Potency entry in assay [13] and in [15] was “inactive” throughout. Besides, the result in assay [4], in assay [11], in [18], in [12], in [14] and in assay [17] was inactive. Also, the Potency in assay [10] is 62.3 µM (active) and inactive.

Take `C[Si](O[Si](C)(C)C)O[Si](C)(C)C`: the Potency entry (in assay [1]; in [16]; in assay [2]; in assay [8]; in the assay with Aromatase (Homo sapiens); in [9]) was “inactive” each time. In addition, the Potency entry in [10], in assay [13] and in assay [15] was “inactive” each time. Moreover, the result in assay [4], in [11], in assay [18], in [14] and in assay [17] was inactive.

For `CC(C)CC(=O)CC(C)C`, the Potency result in assay [1], in assay [16], in assay [2], in [8], in [13] and in assay [15] was “inactive” throughout. Further, the compound was called inactive in [4], in [11], in assay [14] and in [17].

Take `O=C(Oc1ccccc1)c1ccccc1`: the Potency entry (in [1]; in [16]; in assay [2]; in assay [8]; in the assay with Aromatase (Homo sapiens); in [9]) was “inactive” throughout. The Potency result in assay [13] and in assay [15] was “inactive” in each case. Besides, the result in assay [4], in [11], in assay [18], in [12] and in assay [14] was inactive.

For `CN(C)CCC(c1ccc(Cl)cc1)c1ccccn1` (stereo not given), the Potency in [1] is 24.4 µM (active) and 30.6 µM (active); in [16] it was 48.7 µM (active) and 48.6 µM (active). The Potency entry in [2], in [8], in assay [10] and in [15] was “inactive” each time. Also, the result in assay [4], in assay [11], in [12], in [14] and in assay [17] was inactive.

In the case of `CCCCCC(N)=O`, the Potency result (in [1]; in assay [16]; in assay [2]; in assay [8]; with Aromatase (Homo sapiens); in assay [9]) was “inactive” each time. The Potency result in [10], in assay [13] and in assay [15] was “inactive” in each case. The call in assay [4], in [11], in [18], in assay [12], in assay [14] and in [17] was inactive.

Take `O=C(O)c1cc(=O)c2c(OCC(O)COc3cccc4oc(C(=O)O)cc(=O)c34)cccc2o1`: the Potency result (in assay [3]; in [5]; in assay [6]; in [7]; in [8]; with Aromatase (Homo sapiens)) was “inactive” in each case. The Potency entry in assay [9], in assay [10], in assay [13] and in assay [15] was “inactive” throughout. Further, the compound was classed as inactive in [4], in assay [11], in assay [18], in assay [14] and in assay [17].

`Oc1cccc2ccccc12`: the Potency result in assay [1], in assay [16], in assay [2], in assay [8] and in [15] was “inactive” each time. The compound was called inactive in assay [4], in assay [11], in assay [12], in assay [14] and in [17]. Moreover, in assay [13], the Potency was 31.4 µM (active) and 30.6 µM (active).
